The whole screen tested about 48,000 compounds, of which about 13,000 (27%) showed an effect of 50% or more. Some of the results follow.

The test concerns Wolbachia pipientis. The test can be described thus: Anti-Wolbachia Cell-Based Screen. The format is functional. The conditions noted are these: 5 µM. The arrangement: scale not given: in the data most compounds retested in dose-response had high values.
As for `CN(C)C(C(=O)NCC1(Cn2cccn2)CC1)c1ccc(F)cc1` (centres undefined), the “Percent Effect” value is given as -7.743%.
Consider `COc1c(CNCc2cccnc2OC2CCCC2)c(C)nn1C`, for which the “Percent Effect” value came out at 10.48%.
With `Cc1nc(C2CCCN(C(=O)c3cnn(C4CCCCC4)c3)C2)no1` (centres undefined), the “Percent Effect” value was found to be 101.3%.
Consider `c1cnn(CC2CCCCN2Cc2cn3ccsc3n2)c1` (centres undefined), for which the “Percent Effect” value was 2.763%.
Take `Cc1cc(CN2CCC(CNC(=O)Cc3ccc(F)cc3)C2)[nH]n1` (centres undefined): the “Percent Effect” value is 4.609%.
As to `CC[C@H](C)[C@H](N)C(=O)N1CC(=O)c2sc(NCc3ccccc3)nc2C1`, the “Percent Effect” value was determined as 97.62%.
`CSc1nccn1-c1cccc(C(=O)NCCCN2CCOCC2)c1`: the “Percent Effect” value was 1.615%.
Consider `O=C(NC1CCCCC1)C1CCCN(C(=O)Nc2ccccn2)C1` (centres undefined), for which the “Percent Effect” value worked out at 6.063%.
For `COc1ccc(CN2CCCC(Cn3nc(C)nc3C)C2)cc1F` (centres undefined) the value was -3.884%; for `CCc1nc(CN2CCCN(C(=O)C3CCOC3)CC2)cs1` (centres undefined), 3.952%; for `c1ccc2c(c1)CC(N1CCCC(NCc3ccc4nonc4c3)C1)C2` (centres undefined), 0.08784%.
With `FC(F)(F)c1cccc(C2(CNCc3ccncc3)CCOCC2)c1`, the “Percent Effect” value was -7.872%.
Take `Cc1nn(C)c(C)c1CCC(=O)N(C)Cc1ccc2nsnc2c1`: the “Percent Effect” value is reported as 27.84%.
Turning to `CN1CCOC2(CCCN(C(=O)C3CCCCC3)C2)C1.O=C(O)C(F)(F)F` (centres undefined), the “Percent Effect” value was -15.05%.
Consider `COc1nc2c(cc1C(=O)NCCc1nc3ccccc3s1)CCC2`, for which the “Percent Effect” value is given as -9.25%.
Take `Cc1cnn(CCNCc2nc(COc3ccc(F)cc3)no2)c1`: the “Percent Effect” value is on record as -9.095%.
On to `O=C(c1cccs1)N1CCC(O)(CN2CCc3ccccc3C2)C1` (centres undefined), for which the “Percent Effect” value amounted to -8.795%.
For `CC(C)Oc1ccc(CN2CCC(c3n[nH]c4ncccc34)CC2)cc1` the value was 97.82%; for `N#Cc1cccc(CN2CCCC2Cn2cncn2)c1` (centres undefined), -16.52%.
Take `CNC(=O)[C@@]12CCO[C@@H]1CCN(S(=O)(=O)c1ccc(C)cc1)C2`: the “Percent Effect” value is on record as 8.759%.
Consider `O=C(c1cccc(CN2CCCC2)c1)N1CCCC(n2cncn2)C1` (centres undefined), for which the “Percent Effect” value was -4.839%.
Consider `CN(C(=O)c1ccccc1NCC(=O)O)C(C1CC1)C1CC1`, for which the “Percent Effect” value worked out at 114.3%.
For the compound `O=C(CS(=O)(=O)Cc1nnnn1C1CC1)NCCc1ccccc1`, the “Percent Effect” value is listed as -17.89%.
For `CN(Cc1ccccc1)C(=O)CN1CCCC(Cn2cncn2)C1` (centres undefined), the “Percent Effect” value worked out at 97.22%.
The result for `c1cc(C2CCN(C3CCCCC3)C2)n[nH]1` (centres undefined) reads 99.9%; that for `O=C(C1CN(c2ncc(F)cn2)CC12CCOCC2)N1CC=CC1.O=C(O)C(F)(F)F` (centres undefined), -11.35%; that for `c1ccc(-c2nc3c(c(NCCCn4cncn4)n2)CCNCC3)nc1`, -4.021%.
Regarding `Cc1c(Cl)cccc1NC(=O)Cn1cc(C(=O)O)ccc1=O`, the “Percent Effect” value is 1.545%.
The result for `O=C(N[C@@H]1CN(CC2CC2)[C@@H]2CCCO[C@@H]21)c1cscn1.O=C(O)C(F)(F)F` reads 102.8%; that for `Cc1nnc2n1CCN(Cc1ncc(-c3ccc(Cl)cc3)o1)C2`, -13.18%.
Regarding `CCCNC(=O)CCNC(=O)N1CCc2c(F)ccc(F)c2C1`, the “Percent Effect” value was -1.074%.
As for `CN(Cc1ccc(F)cc1)Cc1nc(-c2cnccn2)no1`, the “Percent Effect” value is -0.4176%.
Regarding `CN(Cc1cc(C(C)(C)C)n[nH]1)Cc1c[nH]nc1-c1ccc(F)cc1`, the “Percent Effect” value is -14.5%.
As for `COc1c(CNCc2cccc(Cn3cccn3)c2)c(C)nn1C`, the “Percent Effect” value is 134.9%.
For the compound `O=C(c1ccc(Cl)cc1)N1CCC2(C1)C(=O)Nc1ccccc12` (centres undefined), the “Percent Effect” value is reported as 123%.
Consider `CN(C)S(=O)(=O)N1CC[C@]2(O)CCN(c3nc4ccccc4s3)C[C@@H]2C1`, for which the “Percent Effect” value is 10.05%.
Consider `Cc1cccc(S(=O)(=O)N2CCC3(CC2)CC(N(C)C)CO3)c1` (centres undefined), for which the “Percent Effect” value was -10.34%.
With `CCC[C@H]1CN(CCS(C)(=O)=O)C[C@@H]1NC(=O)c1ccccn1`, the “Percent Effect” value was 20.97%.
Regarding `CCOCCC(=O)NCc1ccnc(NC2CC2)c1`, the “Percent Effect” value is reported as -81.15%.
Take `CN1C(=O)CCC12CCN(c1ccc(C#N)cn1)CC2.O=C(O)C(F)(F)F`: the “Percent Effect” value turned out to be 114%.
For `CCC(CC)c1cc(CNC(=O)N2CCCC(c3ncc[nH]3)C2)on1` (centres undefined) the value was -2.928%; for `CN(Cc1cccnc1)[C@@H]1CN(c2ccccn2)[C@@H]2CCCO[C@H]12`, 82.23%.
Turning to `O=C(O)c1cc2c(nc1O)CC(c1cccc(Cl)c1)CC2=O` (centres undefined), the “Percent Effect” value amounted to 8.981%.
With `O=C(O)C(F)(F)F.OCCOCc1ncn2c1CN(Cc1cccs1)CCC2`, the “Percent Effect” value was 0.3209%.
With `CCc1c(C)nc(C)nc1N1C[C@@H](CN(C)C)[C@@H](CO)C1`, the “Percent Effect” value was -2.089%.
Take `COc1ccc(CNC(=O)NCc2nc(C)c(C)s2)cn1`: the “Percent Effect” value was -2.055%.
Take `CCN1CCC2(CCC1=O)CN(c1cnc3ccccc3n1)CCN2C` (centres undefined): the “Percent Effect” value was 10.67%.
Regarding `CN(Cc1ccc2c(c1)OCO2)C(=O)c1ccn(C)c(=O)c1`, the “Percent Effect” value is 11.43%.
Consider `Cn1cc(-c2csc(N3CCN(C(=O)OC(C)(C)C)CC3)n2)cn1`, for which the “Percent Effect” value is reported as 8.816%.
Consider `COc1cccc(CN2C[C@@H]3COC[C@]3(CNC(=O)C3CC3)C2)c1.O=C(O)C(F)(F)F`, for which the “Percent Effect” value is reported as 100.6%.
`CC(C(=O)Nc1ccnn1C(C)C)N1CCCN(c2nccs2)CC1` (centres undefined): the “Percent Effect” value amounted to 10.48%.
For `Nc1ncc2c(n1)CN(C1CCCC1)C2=O` the value was -0.5678%; for `CCc1ccc(CN2CCN(Cc3ncc[nH]3)[C@H]3CS(=O)(=O)C[C@H]32)nc1`, 8.56%.
Take `Cc1noc(C2CCN(C(=O)c3c(C)noc3C)CC2)n1`: the “Percent Effect” value was -1.195%.

These data come from ChEMBL document CHEMBL3988442, “University of Dundee, Small-Polar-MMV Screening Library” (2021).
